Laboratory results published in PubChem BioAssay (Tox21).
Results filed as inconclusive are left out. Activity calls are given as the source filed them. Unless noted, calls come from the whole dose curve; as a rule, active = well fitted curve in the direction sought with a large enough effect in the repeat runs; inconclusive = weak or mixed curves; inactive = no such curve, though single readings can be large; an effect the other way counts as inactive or inconclusive.

Key:
[1] = qHTS assay to identify small molecule agonists of the estrogen receptor alpha (ER-alpha) signaling pathway in the presence of an antagonist - cell viability counter screen (AID 1259386);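 note: series mostly up to about 92 µM; cells exposed to compounds for 22 h at 37 °C before the viability read; nearly all actives have a fitted effect of over 30% in size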
How it was run: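 Viability counter screen using VM7Luc4E2 (full-length ER-alpha, four ERE-luciferase). The cells were treated with compounds alongside ICI-182,780 10.0nM for 22hr, and live-cell protease fluorescence was quantified with CellTiter-Fluor.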

[2] = target: Progesterone receptor (Homo sapiens) (UniProt P06401); test: qHTS assay to identify small molecule agonists of the progesterone receptor (PR) signaling pathway (AID 1346784; calls by dose curve; note: nearly all actives have a fitted effect of over 30% in size)
Chain of Progesterone receptor (Homo sapiens) (P06401 whole entry, looked up): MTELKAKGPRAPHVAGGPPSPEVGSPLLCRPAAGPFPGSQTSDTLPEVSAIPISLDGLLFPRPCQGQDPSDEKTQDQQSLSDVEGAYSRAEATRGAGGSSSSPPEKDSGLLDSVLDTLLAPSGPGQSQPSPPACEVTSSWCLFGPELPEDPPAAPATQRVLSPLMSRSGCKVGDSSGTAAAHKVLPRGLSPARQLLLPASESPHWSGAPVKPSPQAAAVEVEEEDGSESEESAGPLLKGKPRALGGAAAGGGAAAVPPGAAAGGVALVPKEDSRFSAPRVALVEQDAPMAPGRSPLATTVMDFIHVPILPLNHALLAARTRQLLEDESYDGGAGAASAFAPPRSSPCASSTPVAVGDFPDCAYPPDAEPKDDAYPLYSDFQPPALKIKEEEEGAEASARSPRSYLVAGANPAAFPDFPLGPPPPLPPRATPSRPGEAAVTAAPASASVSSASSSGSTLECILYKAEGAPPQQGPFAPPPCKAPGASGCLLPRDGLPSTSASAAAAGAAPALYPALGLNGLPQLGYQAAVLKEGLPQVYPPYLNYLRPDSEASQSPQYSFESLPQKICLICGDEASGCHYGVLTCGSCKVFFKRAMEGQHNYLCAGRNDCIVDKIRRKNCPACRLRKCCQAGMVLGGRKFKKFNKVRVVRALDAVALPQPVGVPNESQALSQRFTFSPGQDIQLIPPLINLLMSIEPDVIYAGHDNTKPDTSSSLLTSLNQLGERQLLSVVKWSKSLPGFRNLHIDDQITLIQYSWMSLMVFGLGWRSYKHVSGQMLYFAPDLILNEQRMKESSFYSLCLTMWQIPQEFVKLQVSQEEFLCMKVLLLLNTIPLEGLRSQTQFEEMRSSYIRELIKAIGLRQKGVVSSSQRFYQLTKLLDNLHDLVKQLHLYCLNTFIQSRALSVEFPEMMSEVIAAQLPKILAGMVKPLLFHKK
How it was run: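 Using charcoal-stripped serum (2%) to limit endogenous steroids, PR-UAS-bla HEK 293T cells received compounds for 16 hr at 37C after 6 hr plating; beta-lactamase FRET fluorescence was recorded following 2 hr substrate loading at room temperature.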

[3] = target: Progesterone receptor (Homo sapiens) (UniProt P06401); test: qHTS assay to identify small molecule antagonists of the progesterone receptor (PR) signaling pathway (AID 1346795; active = well fitted inhibition curve with a large enough effect in the signal ratio in the repeat runs, not every such curve was filed as active; the % refers to the signal ratio; note: potency is the fitted concentration of half-maximal effect)
How it was run: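 Inhibition of R5020-induced (1 nM final) beta-lactamase reporter signal in PR-UAS-bla HEK293T cells was scored by FRET fluorescence after overnight (16 hr) compound treatment.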

[4] = qHTS assay to identify small molecule antagonists of the progesterone receptor (PR) signaling pathway - cell viability counter screen (AID 1346798); note: series mostly up to about 92 µM; nearly all actives have a fitted effect of over 50% in size
How it was run: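 ATP content as viability readout: CellTiter-Glo luminescence, 30 min room temperature, in PR-UAS-bla HEK293T cells after 16 hr compound/R5020 treatment at 37C and 5% CO2.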

[5] = qHTS assay to identify small molecule agonists of the progesterone receptor (PR) signaling pathway - cell viability counter screen (AID 1346799; calls by dose curve; note: nearly all actives have a fitted effect of over 45% in size)
How it was run: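 Cytotoxicity in PR-bla HEK293T cells: 16 h compound, 37C; CellTiter-Glo added post-FRET read; luminescence after 30 min RT.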

[6] = qHTS assay to identify small molecule antagonists of the TGF-beta/Smad signaling pathway - cell viability counter screen (AID 1346824); note: nearly all actives have a fitted effect of over 50% in size
How it was run: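 SBE-bla HEK 293T cells, incubated overnight, then compound plus 0.25 ng/mL TGF-beta1 (stock added) for 5 hr at 37 C. Viability was read in the same wells by CellTiter-Glo luminescence after 30 min at room temperature.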

[7] = qHTS assay to identify small molecule agonists of the TGF-beta/Smad signaling pathway - cell viability counter screen (AID 1346829); note: top concentration of the series differs between compounds; nearly all actives have a fitted effect of over 45% in size
How it was run: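 Tox21 qHTS format: SBE-bla HEK 293T cells treated with DMSO-dissolved compounds for 5 hr; CellTiter-Glo luminescence after 30 min at room temperature.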

[8] = qHTS assay to identify small molecule agonists of the TGF-beta/Smad signaling pathway (AID 1346859; active = well fitted activation curve with a large enough effect in the signal ratio in the repeat runs, not every such curve was filed as active; the % refers to the signal ratio; note: series mostly up to about 77 µM)
How it was run: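 Stable Smad binding element-beta-lactamase HEK 293T cells; 5 hr compound exposure at 37 C under 5% CO2; 2 hr room-temperature substrate step; fluorescence excited at 405 nm, collected at 460 nm and 530 nm.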

[9] = target: Thyrotropin-releasing hormone receptor (Homo sapiens) (UniProt P34981); test: qHTS assay to identify small molecule antagonists of the thyrotropin-releasing hormone receptor (TRHR) signaling pathway (AID 1346877; active = well fitted inhibition curve with a large enough effect in the repeat runs, not every such curve was filed as active; note: series mostly up to about 51 µM)
Chain of Thyrotropin-releasing hormone receptor (Homo sapiens) (P34981 whole entry, looked up): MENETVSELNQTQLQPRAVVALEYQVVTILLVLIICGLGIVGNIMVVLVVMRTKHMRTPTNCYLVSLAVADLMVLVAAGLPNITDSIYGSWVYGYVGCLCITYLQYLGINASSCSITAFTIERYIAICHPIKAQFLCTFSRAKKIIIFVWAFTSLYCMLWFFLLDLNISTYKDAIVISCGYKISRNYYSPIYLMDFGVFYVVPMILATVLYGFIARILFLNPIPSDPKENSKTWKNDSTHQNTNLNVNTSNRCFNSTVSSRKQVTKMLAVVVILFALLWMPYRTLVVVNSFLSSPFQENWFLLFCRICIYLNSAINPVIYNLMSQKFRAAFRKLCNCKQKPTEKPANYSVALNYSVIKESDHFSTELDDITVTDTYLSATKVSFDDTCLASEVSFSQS
How it was run: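 Following an 18 h incubation at 37 °C and a 2 h calcium dye load, TRHR-HEK293 cells were exposed to compound (5 min, room temperature) and challenged with TRH, 1 nM final.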

[10] = target: Thyrotropin-releasing hormone receptor (Homo sapiens) (UniProt P34981); test: qHTS assay to identify small molecule agonists of the thyrotropin-releasing hormone receptor (TRHR) signaling pathway (AID 1346891; calls by dose curve;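 note: HEK293 cells expressing TRHR with calcium dye readout; series mostly up to about 58 µM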)
How it was run: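 In 1536-format, 1500 TRHR-Hek293 cells per well grew 18 h, took up calcium dye for 2 h at 37 °C, received compound, and were read kinetically; 15-point titrations, triplicates.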

[11] = Human pregnane X receptor (PXR) small molecule agonists, qHTS cell viability counter screen (AID 1346977); note: nearly all actives have a fitted effect of over 50% in size
How it was run: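 Readout is CellTiter-Fluor fluorescence from PXR-Luc HepG2 cells. Plated cells rested 5hr, then were treated with compounds for 24hr at 37C and 5% CO2, with reagent present during the last hour.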

[12] = Caspase-3/7 induction in CHO-K1 cells by small molecules, qHTS cell viability counter screen (AID 1346979); note: nearly all actives have a fitted effect of over 35% in size
How it was run: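 To flag cytotoxic compounds, treated CHO-K1 wild-type cells were given CellTiter-Fluor at 16hr and read fluorescently after 1hr at 37C; the caspase-3/7 luminescence was measured in these same wells.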

[13] = Caspase-3/7 induction in CHO-K1 cells by small molecules, qHTS assay (AID 1346980); note: nearly all actives have a fitted effect of over 15% in size
How it was run: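 Wild-type CHO-K1 cells exposed to compounds for 17hr at 37 C, 5% CO2. Caspase-3/7 activity then measured by Caspase-Glo 3/7 luminescence after 30min at room temperature.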

[14] = Caspase-3/7 induction in HepG2 cells by small molecules, qHTS cell viability counter screen (AID 1346981); note: series mostly up to about 92 µM; nearly all actives have a fitted effect of over 30% in size
How it was run: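 Viability determined by CellTiter-Fluor fluorescence in HepG2 wells also used for the luminescent Caspase-Glo 3/7 read. Compounds were present for 16 hr at 37 C, 5% CO2 before reagent addition.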

[15] = target: Nuclear receptor subfamily 1 group I member 2 (Homo sapiens) (UniProt O75469); test: Human pregnane X receptor (PXR) small molecule agonists, qHTS assay (AID 1346982); note: nearly all actives have a fitted effect of over 35% in size; note: potency is the fitted concentration of half-maximal effect
Chain of Nuclear receptor subfamily 1 group I member 2 (Homo sapiens) (O75469 whole entry, looked up): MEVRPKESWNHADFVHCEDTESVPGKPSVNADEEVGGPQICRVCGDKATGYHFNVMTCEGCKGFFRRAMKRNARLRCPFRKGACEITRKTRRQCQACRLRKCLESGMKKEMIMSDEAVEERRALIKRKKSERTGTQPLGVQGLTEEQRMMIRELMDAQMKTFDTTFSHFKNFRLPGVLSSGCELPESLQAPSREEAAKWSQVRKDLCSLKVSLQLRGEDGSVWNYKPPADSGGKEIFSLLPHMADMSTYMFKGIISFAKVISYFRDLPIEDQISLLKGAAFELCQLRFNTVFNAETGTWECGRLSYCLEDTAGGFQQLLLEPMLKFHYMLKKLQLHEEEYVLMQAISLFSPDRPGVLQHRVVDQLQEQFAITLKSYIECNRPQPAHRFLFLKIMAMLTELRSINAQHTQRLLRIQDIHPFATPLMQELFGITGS
How it was run: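 Compound-induced hPXR transactivation of a CYP3A4 luciferase reporter was scored in HepG2 PXR-Luc cells over 24 hr at 37 C, 5% CO2, by luminescence.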

[16] = Caspase-3/7 induction in HepG2 cells by small molecules, qHTS assay (AID 1346978); note: nearly all actives have a fitted effect of over 15% in size
How it was run: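 Wild-type HepG2 cells, 2,000/well, settled 5 hr at 37 C and 5% CO2, then compound-treated for 17 hr; caspase-3/7 activity read by luminescent Caspase-Glo 3/7 after 30 min at room temperature.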

[17] = target: Acetylcholinesterase (Homo sapiens) (UniProt P22303); test: Acetylcholinesterase (AChE) small molecule antagonists: colormetric cell-based qHTS assay (AID 1347395; calls by dose curve; note: nearly all actives have a fitted effect of over 30% in size)
Chain of Acetylcholinesterase (Homo sapiens) (P22303 whole entry, looked up): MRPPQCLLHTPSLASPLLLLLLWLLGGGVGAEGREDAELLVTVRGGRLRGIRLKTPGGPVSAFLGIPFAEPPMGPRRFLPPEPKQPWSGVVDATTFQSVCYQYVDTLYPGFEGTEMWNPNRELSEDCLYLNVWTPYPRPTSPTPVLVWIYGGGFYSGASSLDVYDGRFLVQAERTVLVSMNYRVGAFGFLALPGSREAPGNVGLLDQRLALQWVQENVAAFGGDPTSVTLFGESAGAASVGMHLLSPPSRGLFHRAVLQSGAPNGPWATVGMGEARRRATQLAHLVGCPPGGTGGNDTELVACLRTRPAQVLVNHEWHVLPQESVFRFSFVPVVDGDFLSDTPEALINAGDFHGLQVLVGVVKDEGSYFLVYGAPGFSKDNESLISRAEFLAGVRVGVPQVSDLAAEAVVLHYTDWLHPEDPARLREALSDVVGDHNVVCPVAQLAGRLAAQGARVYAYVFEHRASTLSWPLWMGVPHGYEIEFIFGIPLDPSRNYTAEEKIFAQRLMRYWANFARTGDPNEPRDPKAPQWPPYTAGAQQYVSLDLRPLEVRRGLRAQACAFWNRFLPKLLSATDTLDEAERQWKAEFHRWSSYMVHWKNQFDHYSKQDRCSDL
How it was run: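 Neuroblastoma line SH-SY5Y supplied the enzyme; cells were preincubated with compound for 30 min at 37 C and 5% CO2. Acetylthiocholine with DTNB was then added for 90 min at 37 C, and thiocholine was measured by colour.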

[18] = target: Nuclear receptor subfamily 1 group I member 2 (Rattus norvegicus) (UniProt Q9R1A7); test: Rat pregnane X receptor (rPXR) activation by small molecules, qHTS assay (AID 1346983); settings: rPXR luciferase reporter cells, One-Glo luminescence, 24 h; max activation: active compounds read high; note: nearly all actives have a fitted effect of over 20% in size; note: potency is the fitted concentration of half-maximal effect
Chain of Nuclear receptor subfamily 1 group I member 2 (Rattus norvegicus) (Q9R1A7 whole entry, looked up): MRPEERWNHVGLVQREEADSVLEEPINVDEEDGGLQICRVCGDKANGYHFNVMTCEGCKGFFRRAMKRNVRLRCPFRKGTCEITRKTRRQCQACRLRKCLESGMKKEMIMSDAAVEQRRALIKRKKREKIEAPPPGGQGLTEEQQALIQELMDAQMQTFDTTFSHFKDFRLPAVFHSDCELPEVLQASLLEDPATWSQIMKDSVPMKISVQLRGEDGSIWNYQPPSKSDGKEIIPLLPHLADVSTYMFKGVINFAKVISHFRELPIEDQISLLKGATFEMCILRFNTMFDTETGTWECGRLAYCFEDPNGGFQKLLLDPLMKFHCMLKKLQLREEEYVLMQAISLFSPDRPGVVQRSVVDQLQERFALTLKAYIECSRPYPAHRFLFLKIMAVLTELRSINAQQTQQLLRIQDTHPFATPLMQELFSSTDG
How it was run: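 Cell-based rPXR activation assay: rPXR cells, 2,000 per well, rested 5hr at 37 C, then exposed to compounds in DMSO for 24 hr at 37 C. Luciferase activity read by One-Glo luminescence after 30 min at room temperature.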

[19] = target: Nuclear receptor subfamily 1 group I member 2 (Homo sapiens) (UniProt O75469); test: CYP3A4 induction through human pregnane X receptor (PXR) by small molecules, qHTS assay (AID 1346984); note: nearly all actives have a fitted effect of over 40% in size
How it was run: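 Readings come from a luciferase reporter: DPX-2 cells, which are HepG2 cotransfected with PXR and a CYP3A4-promoter construct, were exposed to test compounds for 24 h at 37C before One-Glo detection.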

[20] = target: Nuclear receptor subfamily 1 group I member 2 (Homo sapiens) (UniProt O75469); test: Human pregnane X receptor (PXR) activation by small molecules, qHTS assay (AID 1346985); note: nearly all actives have a fitted effect of over 40% in size
How it was run: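 DPX-2 cells (HepG2 co-transfected with a PXR response element and a CYP3A4-promoter luciferase construct) were seeded at 2,000 per well, rested 5 hr at 37C, then exposed to DMSO-dissolved compounds for 24 hr. Activation was read as luciferase luminescence.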
% is set by controls: 0 for no effect and ±100 for the full control effect.

CC(Cl)(Cl)[N+](=O)[O-]
inactive: Potency [1] | Potency [2] | Potency [3] | Potency [4] | Potency [5] | Potency [6] | outcome [7] | outcome [8] | outcome [9] | outcome [10] | Potency [11] | Potency [12] | Potency [13] | Potency [14] | Potency [15]

CCc1cc2c(s1)-n1c(C)nnc1CN=C2c1ccccc1Cl
inactive: Potency [1] | Potency [2] | Potency [3] | Potency [4] | Potency [5] | Potency [6] | outcome [7] | outcome [8] | outcome [9] | outcome [10] | Potency [11] | Potency [16] | Potency [12] | Potency [13] | Potency [14]

N#Cc1c(Cl)cccc1Cl
inactive: Potency [1] | Potency [2] | Potency [3] | Potency [4] | Potency [5] | Potency [6] | outcome [7] | outcome [8] | outcome [9] | outcome [10] | Potency [11] | Potency [16] | Potency [12] | Potency [13] | Potency [14] | Potency [15] | Potency [17]

CC(=O)CC(c1ccc(Cl)cc1)c1c(O)c2ccccc2oc1=O (configuration not stated)
inactive: Potency [1] | Potency [2] | Potency [3] | Potency [4] | Potency [5] | Potency [6] | outcome [7] | outcome [8] | outcome [9] | outcome [10] | Potency [11] | Potency [16] | Potency [12] | Potency [13] | Potency [14] | Potency [15] | Potency [17]

ClCCOCOCCCl
inactive: Potency [1] | Potency [2] | Potency [3] | Potency [4] | Potency [5] | Potency [6] | outcome [7] | outcome [8] | outcome [9] | outcome [10] | Potency [11] | Potency [16] | Potency [12] | Potency [13] | Potency [14] | Potency [15]

CCCCc1ccc(O)cc1
inactive: Potency [1] | Potency [2] | Potency [3] | Potency [4] | Potency [5] | Potency [6] | outcome [7] | outcome [8] | outcome [9] | outcome [10] | Potency [11] | Potency [16] | Potency [12] | Potency [13] | Potency [14] | Potency [15] | Potency [17]

CCOP(=S)(OCC)SCSc1ccc(Cl)cc1
inactive: Potency [1] | Potency [2] | Potency [4] | Potency [5] | Potency [6] | outcome [7] | outcome [8] | outcome [9] | outcome [10] | Potency [11] | Potency [12] | Potency [13] | Potency [14]
active: Potency [3] 4.86 µM | Potency [15] 10.9 µM

CN1C[C@@H](NS(=O)(=O)N(C)C)C[C@@H]2c3cccc4c3c(cn4C)C[C@H]21
inactive: Potency [1] | Potency [2] | Potency [3] | Potency [4] | Potency [5] | Potency [6] | outcome [7] | outcome [8] | outcome [9] | outcome [10] | Potency [11] | Potency [16] | Potency [12] | Potency [13] | Potency [14] | Potency [17]
active: Potency [15] 23.7 µM | Potency [18] 10 µM

CC(C)CC#N
inactive: Potency [1] | Potency [2] | Potency [3] | Potency [4] | Potency [5] | Potency [6] | outcome [7] | outcome [8] | outcome [9] | outcome [10] | Potency [11] | Potency [16] | Potency [13] | Potency [14] | Potency [17]

CC(=O)Nc1cc([As](=O)(O)O)ccc1O
inactive: Potency [1] | Potency [2] | Potency [3] | Potency [4] | Potency [5] | Potency [6] | outcome [7] | outcome [8] | outcome [9] | outcome [10] | Potency [11] | Potency [16] | Potency [12] | Potency [13] | Potency [14] | Potency [15] | max activation [18] -4.41% | Potency [19] | Potency [20] | Potency [17]

O=C(O)c1cccc(Cl)c1
inactive: Potency [1] | Potency [2] | Potency [3] | Potency [4] | Potency [5] | Potency [6] | outcome [7] | outcome [8] | outcome [9] | outcome [10] | Potency [11] | Potency [16] | Potency [12] | Potency [13] | Potency [14] | Potency [15] | Potency [17]

Oc1c(Cl)cccc1Cl
inactive: Potency [1] | Potency [2] | Potency [3] | Potency [4] | Potency [5] | Potency [6] | outcome [7] | outcome [8] | outcome [9] | outcome [10] | Potency [11] | Potency [16] | Potency [12] | Potency [13] | Potency [14] | Potency [15] | Potency [17]

CCOc1nc(C(Cl)(Cl)Cl)ns1
inactive: Potency [1] | Potency [2] | Potency [3] | Potency [4] | Potency [5] | Potency [6] | outcome [7] | outcome [8] | outcome [9] | outcome [10] | Potency [11] | Potency [16] | Potency [12] | Potency [13] | Potency [14] | Potency [15] | Potency [17]

CNC(=O)Oc1cccc(C(C)C)c1
inactive: Potency [1] | Potency [2] | Potency [3] | Potency [4] | Potency [5] | Potency [6] | outcome [7] | outcome [8] | outcome [9] | outcome [10] | Potency [11] | Potency [12] | Potency [13] | Potency [14]

O=C(CCN1CC1)OCC(CO)(COC(=O)CCN1CC1)COC(=O)CCN1CC1
inactive: Potency [1] | Potency [2] | Potency [3] | Potency [4] | Potency [5] | Potency [6] | outcome [7] | outcome [8] | outcome [9] | outcome [10] | Potency [11] | Potency [16] | Potency [12] | Potency [13] | Potency [14] | Potency [15] | Potency [17]

CCN(CC)C(C)C(=O)c1ccccc1 (configuration not stated)
inactive: Potency [1] | Potency [2] | Potency [3] | Potency [4] | Potency [5] | Potency [6] | outcome [7] | outcome [8] | outcome [9] | outcome [10] | Potency [11] | Potency [16] | Potency [12] | Potency [13] | Potency [14] | Potency [15] | max activation [18] -2.77% | Potency [19] | Potency [20] | Potency [17]
